Measured values as given in PubChem BioAssay (NCI).
About 79,000 compounds went through this panel and 15% of them were active in at least one assay; those are over-represented in the sample as a whole. Activity calls are given as the source filed them. Rule as the data show it: active = growth inhibition above about 70%; inactive = the rest.

Experiment: NCI Yeast Anticancer Drug Screen. Data for the wt2 strain (AID 169);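 also: 0% = growth of vehicle-treated yeast cultures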
Settings: S. cerevisiae wt2 strain growth inhibition, active compounds read high
Method: Growth inhibition of yeast strains with defined genetic alterations is measured as a screen for potential anti-cancer activity. Selected strains with alterations in DNA damage repair or cell cycle control were exposed to compounds and growth inhibition was measured relative to vehicle treated controls. The strain used in this assay is wt2

Measured: growth inhibition

C[C@]12CC[C@H](O)CC1=CC[C@@H]1[C@@H]2CC[C@]2(C)C(=O)CC[C@@H]12
inactive: at 1.2 µM -52% | at 3.7 µM -42% | at 11.0 µM -37% | at 33.0 µM 59%
active: at 100.0 µM 92%

O=c1c2ccccc2[se]n1-c1cccnc1
inactive: at 1.2 µM 18% | at 3.7 µM 18% | at 11.0 µM 25% | at 33.0 µM 42% | at 100.0 µM 60%

[O-][n+]1c2cccc(O)c2[n+]([O-])c2cccc(O)c21
inactive: at 1.2 µM 2% | at 3.7 µM 5% | at 11.0 µM 11% | at 33.0 µM 12% | at 100.0 µM 24%

O=[N+]([O-])c1cc([As](Br)c2ccc(O)c([N+](=O)[O-])c2)ccc1O
active: at 3.7 µM 94% | at 11.0 µM 99% | at 33.0 µM 99% | at 100.0 µM 99%
inactive: at 1.2 µM 12%

CCCN(CCC)c1c([N+](=O)[O-])cc(S(N)(=O)=O)cc1[N+](=O)[O-]
inactive: at 1.2 µM -6% | at 3.7 µM -2% | at 11.0 µM -7% | at 33.0 µM 3% | at 100.0 µM -2%

C[CH2][Sn]([CH2]C)([O]S(C)(=O)=O)[O]S(C)(=O)=O
inactive: at 1.2 µM -56% | at 3.7 µM -44% | at 11.0 µM -46% | at 33.0 µM 3% | at 100.0 µM 55%

COC1C(O)C(C)OC(OC2C(Oc3cccc4c(O)c5c(=O)oc6ccc(C)c7c(=O)oc(c34)c5c67)OC(C)C(O)C2O)C1O (stereo not given)
inactive: at 1.2 µM 0% | at 3.7 µM 3% | at 11.0 µM 12% | at 33.0 µM 22% | at 100.0 µM 20%

O=[N+]([O-])c1ccc(-n2nc3ccc4c(no[n+]4[O-])c3[n+]2[O-])c([N+](=O)[O-])c1
inactive: at 1.2 µM -8% | at 3.7 µM -3% | at 11.0 µM -2% | at 33.0 µM 2% | at 100.0 µM 3%
